# Records with an inconclusive call do not appear. A number with no mark means an inactive call. The call rests on the fitted dose curve; in most records, active means well fitted inhibition curve with a large enough effect; inconclusive means small, poorly fitted or top-dose-only effect; inactive means flat fitted curve, though single readings scatter.
# Target: Calcium and integrin-binding protein 1 (Homo sapiens) (UniProt Q99828)
# Assay: Primary qHTS for Identification of Calcium Integrin Binding Protein 1 (CIB1) Competitor (AID 1508620); further: top concentration of the series differs between compounds
# Conditions: CIB1-GST / FITC-alphaIIb peptide fluorescence polarization; series mostly up to 114 µM; activity change, negative = inhibition: at the top concentration
# How it was run: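 Fluorescence polarization competition: GST-tagged CIB1 (1 uM final) preincubated with compound 15 min at room temperature, then FITC-labelled alphaIIb peptide (100 nM final) added. After 15 min at room temperature, polarization read at Ex 480/Em 540.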
# On the % scale 0 is the no-effect control and ±100 the full control effect.
# Sequence of Calcium and integrin-binding protein 1 (Homo sapiens) (Q99828 whole entry, looked up): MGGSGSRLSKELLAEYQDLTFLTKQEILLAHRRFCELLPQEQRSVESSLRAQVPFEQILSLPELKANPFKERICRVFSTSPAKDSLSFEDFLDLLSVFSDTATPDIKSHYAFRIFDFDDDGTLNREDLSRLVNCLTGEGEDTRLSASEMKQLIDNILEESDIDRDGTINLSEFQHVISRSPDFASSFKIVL
row,SMILES,"activity change, negative = inhibition"
1,CNC(=O)COC(=O)N1CCC(CCc2ccc(Cl)cc2)CC1,-3.28%
2,CCC/C=C\C=C/CCc1cc(O)c([C@@H]2O[C@H](CO)[C@@H](O)[C@H](O)[C@H]2O)c(O)c1C(=O)OC,3.42% [at 57.7 µM]
3,COc1cc(/C=C/C(=O)NCCn2c(C(F)(F)F)cc3ccccc32)cc(OC)c1OC,4.94%
4,CC1(C)CC[C@]23CO[C@@]4(CCC5[C@@]6(C)CC[C@H](O[C@@H]7OC[C@H](O[C@@H]8O[C@H](CO)[C@@H](O)[C@H](O)[C@H]8O[C@@H]8OC[C@@H](O)[C@H](O)[C@H]8O)[C@H](O)[C@H]7O[C@@H]7O[C@H](CO)[C@@H](O)[C@H](O)[C@H]7O)[C@@](C)(CO)C6CC[C@@]5(C)[C@]4(C)C[C@H]2O)[C@@H]3C1 (some centres undefined),2.42% [at 30.2 µM]
5,C/C=C(/C)C(=O)OC1C=C2C3C(C)C(C)C(OC(=O)C(C)C(C)O)CC3(C)CCC2(C)C2(C)CC(OC(C)=O)C3C(C)(C)C(O)C(=O)CC3(C)C12 (centres undefined),-3.23% [at 30.2 µM]
6,N#Cc1ccnc(Nc2cc(C3CCN(C4COC4)CC3)cc(N3CCC(F)(F)C3)n2)c1,-3.9% [at 57.7 µM]
7,C/C1=C\[C@@H](C)C[C@@H](C)[C@@H](Cc2cnco2)OC(=O)/C(C)=C/[C@@H](C)C[C@@H](C)[C@@H](Cc2cnco2)OC1=O,-2.26% [at 57.7 µM]
8,CN1CCN(c2ccc(Nc3cc(-c4cccc(-n5ccc6cc(C7CC7)cc(F)c6c5=O)c4CO)cn(C)c3=O)nc2)CC1,-8.37%
9,O=C(Cc1c(F)cccc1F)Nc1cc(OCc2ccc(Cl)cc2)ccn1,0.41%
10,CC(=O)OC1CC2(C)C(CCC(C)C23Cc2c(O)cc(CO)c(C=O)c2O3)C(C)(C)C1O (centres undefined),1.28% [at 57.7 µM]
11,Cc1ccc(-c2ncccn2)c(C(=O)N2C[C@H](COc3ccc(F)cn3)CC[C@H]2C)c1,1.43%
12,COc1cc([C@H]2O[C@H](c3cc(OC)c4c(c3)OCO4)[C@H](C)[C@H]2C)cc(OC)c1OC,4.26% [at 57.7 µM]
13,CC(C)(C)C1CCN(C(=O)n2ncc(C(O)(c3ccccc3)c3ccccc3)n2)CC1,-3.66%
14,C1=C/COCc2cc(ccc2OCCN2CCCC2)Nc2nccc(n2)-c2cccc(c2)COC/1,4.51%
15,C[C@@H]1O[C@@H](O[C@H]2[C@H](OC(=O)[C@]34CCC(C)(C)C[C@H]3C3=CCC5[C@@]6(C)C[C@H](O)[C@H](O[C@@H]7O[C@H](C(=O)O)[C@@H](O)[C@H](O)[C@H]7O)[C@@](C)(CO)C6[C@H](O)C[C@@]5(C)[C@]3(C)C[C@H]4O)O[C@@H](CO)[C@@H]2O)[C@H](O)[C@H](O)[C@H]1O[C@@H]1OC[C@@H](O)[C@H](O[C@H]2OC[C@](O)(CO)[C@H]2O)[C@H]1O (some centres undefined),1.16% [at 12.4 µM]
16,C/C=C(\C)C(=O)OC1C(C)C2(O)C(C=C(CO)CC3(O)C(=O)C(C)=CC32)C2C(C)(C)C12OC(=O)C(C)C (centres undefined),0.04% [at 57.7 µM]
17,C=CC(C)(O)CC[C@@H]1[C@@]2(C)CCCC(C)(C)C2CC[C@@]1(C)O (some centres undefined),-5.82%
18,CC1(C)CCC2(C(=O)OC3OC(COC4OC(CO)C(O)C(O)C4O)C(O)C(O)C3O)CCC3(C)C(=CCC4C5(C)CCC(OC6OCC(O)C(O)C6O)C(C)(C)C5CCC43C)C2C1O (centres undefined),2.9% [at 30.2 µM]
19,COC(=O)C[C@H]1C(C)(C)[C@H](OC(=O)c2ccccc2)C2CC3=C4CC(=O)O[C@@H](c5ccoc5)[C@]4(C)CCC3[C@@]1(C)C2=O (some centres undefined),1.02% [at 57.7 µM]
20,CN(C)c1ccnc2sc3c(=O)n(N4CCCCCC4)cnc3c12,-3.42%
21,CCC(=C(c1ccc(OCCN2CCCC2)cc1)c1ccc(OCCN2CCCC2)cc1)c1ccccc1,-0.885%
22,C[C@H]1CC[C@@]2(OC1)O[C@H]1CC3[C@@H]4CC[C@@H]5C[C@@H](O[C@@H]6O[C@H](CO)[C@@H](O[C@@H]7O[C@H](CO[C@@H]8OC[C@@H](O)[C@H](O)[C@H]8O)[C@@H](O[C@@H]8O[C@H](CO)[C@H](O)[C@H](O)[C@H]8O)[C@H](O)[C@H]7O)[C@H](O)[C@H]6O)CC[C@]5(C)C4CC[C@]3(C)[C@H]1[C@@H]2C (some centres undefined),5.09% [at 30.2 µM]
23,CCC(CC)C(=O)OC12C(OC(=O)C(C)C)C(C)C3(O)C(C=C(CO)CC4(O)C(=O)C(C)=CC43)C1C2(C)C (centres undefined),3.19% [at 57.7 µM]
24,CC(=O)OC(C)(C)/C=C/C(=O)[C@](C)(O)[C@H]1C(O)C[C@@]2(C)[C@@H]3CC=C4[C@@H](C=C(O[C@@H]5O[C@H](CO)[C@@H](O)[C@H](O)[C@H]5O)C(=O)C4(C)C)[C@]3(C)C(=O)C[C@]12C (some centres undefined),2.08% [at 30.2 µM]

# From PubChem BioAssay (NCATS)
